Hits are enriched below; roughly 2.5% of the tested compounds scored in any of these assays.
Caspase-1 inhib = caspase-1 (human) inhibition, allosteric or competitive; Potency, µM (top dose mostly 57.5 µM), inactives show at the top dose activity change, negative = inhibition, hits mostly inhibitors; 75,000 tested, 0.03% active; Caspase-1 enzyme, Ac-WEHD-AFC fluorogenic rate; P29466;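 further: plate controls were vehicle for no effect and no substrate for full effect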
Caspase-7 inhib = blocks human caspase-7 allosterically or competitively | P55210 | recombinant caspase-7, Ac-DEVD-AFC fluorescence rate | Potency, µM (highest dose often 57.5 µM), inactives show top-dose activity change, negative = inhibition, hits mostly inhibitors | 75,000 tested, 0.02% active; active means well fitted inhibition curve with a large enough effect in the main read-out, with a control signal flat, not every such curve was filed as active; inconclusive means small, poorly fitted or top-dose-only effect, or a change in a side signal; further: % of control where 0% means no effect
IkB sig inh = suppresses IkB signaling in ABC-DLBCL reporter cells | ABC-DLBCL IkBa-CBG/CBR dual luciferase ratio, 4 h; response scale: scaled: untreated 0%, proteasome inhibitor 100% | Potency, µM (doses to about 57.1 µM), for the others: at the top dose IkBa stabilization activation | 110,000 tested, 0.04% active | AID 445; active means well fitted curve in the direction sought with a large enough effect in the signal ratio, not every such curve was filed as active; inconclusive means small, poorly fitted or top-dose-only effect, or a change in a side signal; the % refers to the signal ratio;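 further: the direction sought is a rising ratio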
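Curves were fitted separately to fusion (green), unfused (red) and ratio luminescence, then classed by r2, magnitude and activity. Cells: OCI-Ly3, 4 h compound plus doxycycline at 37C; 10 uM MG-132 defined full response.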
p53ts 39C kill = kills p53ts cells at the nonpermissive temperature | H1299-p53A138V viability at 39C, ATP luminescence, 24 h | Potency, µM (top dose mostly 46.1 µM), for inactives: top-dose activity change, negative = cell killing, usual class: cytotoxic | 130,000 tested, 1.5% active | AID 902; further: on the % scale 0 is the no-effect control and ±100 the full control effect; nearly all actives have a fitted effect of over 55% in size
p53ts 32C tox = p53ts cell cytotoxicity, permissive temperature; H1299-p53A138V at 32C, ATP luminescence viability, 24 h; Potency, µM (top dose mostly 46.1 µM), for the others: at the top dose activity change, negative = cytotoxicity, actives largely listed as cytotoxic; AID 924; 130,000 tested, 0.93% active;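 further: 0% = DMSO and -100% = full killing by reference compound; nearly all actives have a fitted effect of over 55% in size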
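Viability by ATPlite luminescence after 24 h compound treatment (up to 46 uM) at the permissive 32C. Cells are H1299 carrying p53 A138V. Scale runs from DMSO basal to 100 uM tamoxifen as full kill; AC50 from Hill fits.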
Luciferase inh = inhibitors of firefly luciferase | purified firefly luciferase, luminescence, 8 min | Potency, µM (titrated, usually from 57.1 µM), for inactives: at the top dose activity change, negative = inhibition, usual class: inhibitors | P08659 | 72,000 tested, 2.2% active; further: on the % scale 0 is the no-effect control and ±100 the full control effect; nearly all actives have a fitted effect of over 40% in size
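Titration-based qHTS; buffer 50 mM imidazole pH 7.2, 50 mM KCl, 7 mM MgCl2, 10 uM ATP, 0.01% Tween 20, 0.05% BSA; luciferase/luciferin detector mix added after compound; 8 min, ambient; luminescence.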
An asterisk follows results filed as active; [ ] = remark or other dose. Unless noted, the call rests on the fitted dose curve; in most records, active means well fitted curve in the direction sought with a large enough effect; inconclusive means small, poorly fitted or top-dose-only effect, or another doubt; inactive means no such curve, though single readings can be large; an effect the other way counts as inactive or inconclusive. Potency means the concentration at half of the fitted maximal effect.

How did Cc1ccc(-n2ncc3c(N4CCCCCC4)ncnc32)cc1C do in these assays?
IkB sig inh: inconclusive; p53ts 39C kill: inconclusive; p53ts 32C tox: 10µM*

What do the screens show for `COc1cccc(C(=O)Nc2ccc(-c3nnc(-c4ccco4)o3)cc2)c1`?
Luciferase inh: -2%[25.5 µM]

How did CC(=O)[C@H]1[C@@H]2C(=O)N(c3cccc(Cl)c3)C(=O)[C@@H]2[C@H]2c3ccccc3C=CN21 do in these assays?
Luciferase inh: -1%[25.5 µM]

What do the screens show for `CNC[C@H](O)c1ccc(O)c(O)c1`?
Caspase-1 inhib: -15%; Caspase-7 inhib: -25%; IkB sig inh: 4%; p53ts 39C kill: -11%; p53ts 32C tox: -17%; Luciferase inh: 0%

Results for O=C(Cc1ccc(Cl)cc1)Nc1ccc2oc(-c3ccc(F)cc3)nc2c1 ?
IkB sig inh: 11%; p53ts 39C kill: -5%; p53ts 32C tox: -12%

How did COCn1c(-c2ccc(OC)c(OC)c2)nc2ccccc21 do in these assays?
Caspase-1 inhib: -1%; Caspase-7 inhib: -3%; IkB sig inh: 1%; p53ts 39C kill: inconclusive; p53ts 32C tox: inconclusive; Luciferase inh: 16µM*

What do the screens show for `Nc1nc2c(s1)CCc1c-2cnn1-c1ccccc1`?
Caspase-1 inhib: inconclusive; Caspase-7 inhib: -11%; IkB sig inh: inconclusive; p53ts 39C kill: 10µM*; p53ts 32C tox: 13µM*; Luciferase inh: 7.9µM*

Results for CCN(CCN(C)C)C(=O)C1CCN(S(=O)(=O)c2c(C)noc2/C=C/c2ccccc2F)CC1 ?
IkB sig inh: -2%; p53ts 39C kill: 13µM*; p53ts 32C tox: -21%

What do the screens show for `c1ccc2c(c1)NC1(CCCCC1)n1c-2nc2ccccc21`?
Caspase-1 inhib: inconclusive; Caspase-7 inhib: -22%; IkB sig inh: 8%; p53ts 39C kill: inconclusive; p53ts 32C tox: inconclusive; Luciferase inh: 13µM*

What do the screens show for `c1ccc(-c2cn3nc(-c4ccccc4)sc3n2)cc1`?
Caspase-1 inhib: 0%; Caspase-7 inhib: 1%; IkB sig inh: inconclusive; p53ts 39C kill: inconclusive; p53ts 32C tox: 1µM*; Luciferase inh: 0.13µM*

How did Oc1[nH]c2ccccc2c1C1=NCCCC1 do in these assays?
Caspase-1 inhib: -3%; Caspase-7 inhib: -1%; IkB sig inh: -1%; p53ts 39C kill: 15%; p53ts 32C tox: 10%; Luciferase inh: -3%

Results for COc1ccccc1OCCCCCNCCO ?
Caspase-1 inhib: -2%; Caspase-7 inhib: 2%; IkB sig inh: 4%; p53ts 39C kill: 3%; p53ts 32C tox: 6%; Luciferase inh: 0%

How did O=C(Nc1ccon1)c1cc2c(s1)CCCC2 do in these assays?
Caspase-1 inhib: 0%; Caspase-7 inhib: -2%; IkB sig inh: -2%; p53ts 39C kill: 5%; p53ts 32C tox: 6%; Luciferase inh: 2%

What do the screens show for `O=C(NCc1ccccc1)c1ccco1`?
p53ts 39C kill: 11%; p53ts 32C tox: -8%

What do the screens show for `Cc1ccc(NC(=O)c2ccccc2)s1`?
Caspase-1 inhib: -1%; Caspase-7 inhib: 1%; IkB sig inh: 13%; p53ts 39C kill: 7.9µM*; p53ts 32C tox: 4µM*; Luciferase inh: 7.9µM*

What do the screens show for `O=S(=O)(Nc1cccc(-c2ccc(N3CCCCC3)nn2)c1)c1ccc(F)cc1F`?
IkB sig inh: -2%; p53ts 39C kill: inconclusive; p53ts 32C tox: 13µM*

What do the screens show for `c1ccc(CCc2nn3c(-c4ccncc4)nnc3s2)cc1`?
Caspase-1 inhib: -1%; Caspase-7 inhib: 0%; IkB sig inh: 2%; p53ts 39C kill: 35%; p53ts 32C tox: 24%; Luciferase inh: -1%

How did O=C1CCCN1CCC1CCN(C(=O)Nc2ccccc2)CC1 do in these assays?
Caspase-1 inhib: -3%; Caspase-7 inhib: 0%; IkB sig inh: -2%; p53ts 39C kill: -1%; p53ts 32C tox: 6%; Luciferase inh: -1%

How did COCCSc1ccccc1C(=O)NCCCn1ccnc1 do in these assays?
Caspase-1 inhib: 0%; Caspase-7 inhib: 2%; IkB sig inh: 1%; p53ts 39C kill: 3%; p53ts 32C tox: 0%; Luciferase inh: 0%

Source: PubChem BioAssay (National Center for Advancing Translational Sciences (NCATS))
